High-throughput results (PubChem BioAssay)
In the library only some 1% were active in any assay of this set; here they are far more common.
V-ATPase pHluor = regulators of yeast V-ATPase proton transport; actives 0.37% (n = 350,000); S. cerevisiae, pHLuorin cytosolic pH fluorescence; response, % at 10 µM; in the data active = response mostly above about 7.3%, no sharp cut-off; inactive = mostly below about 5.4%; note: actives read high
CTSL1 counter = blocks F. hepatica cathepsin L1 in PFM18AAP counter-screen; inhibition, % at 5.96 µM; recombinant F. hepatica cathepsin L1, Z-Leu-Arg-MCA fluorescence; actives 0.49% (n = 300,000);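 active = inhibition above the mean of all tested compounds plus 3 SD, set per screening campaign, cut at about 17% in these data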;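 note: 0% = plate median of test compound wells and 100% = 1 µM Z-Phe-Ala-diazomethylketone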
iPSC survival up = increases survival of single human iPS cells; hiPSC single-cell survival, ATPlite luminescence; 100% = ROCK inhibitor wells, 0% = DMSO; survival enhancement, % at 20 µM; actives 0.044% (n = 360,000); AID 602274; in the data active = survival enhancement above about 18%;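 note: cells exposed to compounds for 16 hours before the ATP read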
CR mimetic SO = yeast age-related superoxide inhibition as caloric restriction mimetic; AID 2690; actives 0.18% (n = 330,000); S. cerevisiae aged cells, superoxide DHE fluorescence; hits give low values; superoxide response (% of plate mean), % at 10 µM;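 active = superoxide response under a set limit, about three screen SD below normal, cut at about 65% in these data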;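 note: yeast aged for seven days with compound at 30 °C before DHE staining; 100% = average MFI of all compound-treated wells on the plate with controls excluded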
VATPase regulator = regulators of yeast V-ATPase proton transport. shares compounds with V-ATPase pHluor. S. cerevisiae pHLuorin cytosolic pH. response, % at 10 µM. actives 2% (n = 980). AID 602197; in the data active = response above about 24%;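 note: plate controls were vehicle wells for no effect and positive control wells for full effect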
Active calls of the source: *; / = no result shown.

SMILES | V-ATPase pHluor | CTSL1 counter | iPSC survival up | CR mimetic SO | VATPase regulator
c1ccc(Cn2ncc3c(NCc4ccco4)ncnc32)cc1 | 0 | -1 | 2 | 93 | /
COc1cccc(/C=N/NC(=O)CCn2c3ccccc3c3ccccc32)c1 | 2 | 1 | 8 | 92 | /
O=C(NC1CCN(Cc2ccccc2)CC1)c1ccc(CS(=O)c2ccccc2Cl)o1 (stereo not given) | / | / | -2 | / | /
O=C(NCc1ccc(F)cc1)c1ccncc1 | -4 | -4 | 0 | 95 | /
Cc1c(CN(C)C)c2c(n1Cc1ccccc1)C(=O)c1ccccc1-2 | 2 | 11 | -2 | 121 | /
CC(=O)Oc1c(C)cc(Cl)cc1C(=O)Nc1ccc([N+](=O)[O-])cc1Cl | 1 | 0 | 5 | 119 | /
Cc1ccc(-c2cc(C(=O)N/N=C/c3c(C)nn(C)c3C)c3ccccc3n2)cc1C | 12* | 5 | -5 | 98 | -6
Cc1ccccc1-c1nc(CS(=O)CC(=O)NCc2ccccn2)c(C)o1 (stereo not given) | 0 | -14 | 0 | 97 | /
COc1cc(/C=C/C(=O)O)cc(S(=O)(=O)Nc2ccc3[nH]c(=O)[nH]c3c2)c1OC | 0 | -1 | 0 | 90 | /
O=C(Nc1ccccc1)OCc1cnc(Cl)s1 | 7.0* | 2 | -1 | 116 | 2
Nc1nnc(SCC(=O)Nc2ccc(N3CCOCC3)c(Cl)c2)s1 | 7.4* | -1 | 0 | 110 | -1
O=C(COC(=O)c1c(Cl)cccc1Cl)NCC1CCCO1 (stereo not given) | 12* | -13 | 1 | 88 | 0
OCCCn1c(-c2ccccc2)csc1=Nc1ccccc1 | 8.0* | -2 | 5 | 89 | 2
O=C(NCc1ccco1)c1cccc(-c2cncc3nccn23)c1 | / | / | -1 | / | /
Cn1cc(Br)c(C(=O)N/N=C/c2cc3ccccc3nc2Cl)n1 | 0 | / | 0 | 88 | /
Cc1cc2ccccn2c1C(=O)c1ccc(Cl)cc1 | 1 | -1 | 0 | 91 | /
Cc1ccc(C(=O)Nc2ccc(N3CCCCC3)cc2)cc1 | 9.9* | / | -4 | 94 | 3
O=C(Nc1ccc2nccnc2c1)Nc1ccccc1Cl | -4 | 1 | 1 | 77 | /
CC(=O)Nc1ccc2nc(CN3CCN(Cc4ccc(F)cc4)C(CCO)C3)ccc2c1 (stereo not given) | 11* | 1 | 0 | 102 | 0
CN(C)/C=C(\C(=O)c1ccccc1)c1nnnn1-c1ccc(F)cc1 | 21* | -2 | 0 | 106 | 6
COc1ccc(N(CC(=O)N2CCN(c3ccc(Cl)cc3)CC2)S(=O)(=O)c2c(C)n[nH]c2C)cc1 | 7.4* | -1 | 0 | 99 | -1
Cc1ccc(N2C(=O)[C@@H]3[C@H](C2=O)C2c4ccccc4C=CN2[C@@H]3C(=O)c2ccco2)cc1 (stereo not given in full) | -4 | / | 7 | / | /
CCOC(=O)C1(S(=O)(=O)c2ccc(Cl)cc2)CCN(Cc2ccc(C)cc2)CC1 | -2 | 0 | -2 | 105 | /
C/C(CC(=O)Nc1ccccn1)=N\NC(=O)c1cnccn1 | 16* | -5 | -1 | 89 | 4
COc1ccc(C(=O)OCn2nnc3ccccc3c2=O)cc1OC | 6 | -2 | -2 | 117 | /
SMILES | V-ATPase pHluor | CTSL1 counter | iPSC survival up | CR mimetic SO | VATPase regulator
O=C(Oc1ccc2c(-c3ccccc3)cc(=O)oc2c1)c1cccs1 | 2 | -1 | 0 | 92 | /
CCOc1cc(C2C3=C(CC(C)(C)CC3=O)N(CCOC)C3=C2C(=O)CC(C)(C)C3)ccc1OC | 1 | -1 | 0 | 101 | /
CC(C(=O)Nc1ccc2c(c1)OCO2)c1ccc([N+](=O)[O-])cc1 (stereo not given) | 15* | -3 | 2 | 82 | 1
CN(C)c1ccc(/C=C/c2ccc3ccccc3n2)cc1 | -4 | 1 | -1 | 117 | /
CCCCCCCCNC(=O)c1cccnc1SCC(=O)Nc1ccccc1OC | 16* | 6 | -1 | 98 | -8
O=C(CCc1nnc(-c2ccc3c(c2)OCO3)o1)NC(c1cccnc1)C(F)(F)F (stereo not given) | 8.6* | 0 | 0 | 113 | 2
Cc1ccsc1CN1CC(=O)N(c2c(C)cccc2C)C1=S | 7.4* | 5 | 0 | 112 | 0
COC(=O)c1cc(S(=O)(=O)Nc2cccc(C)c2C)cn1C | 11* | -3 | 0 | 96 | 6
COc1ccccc1N1CC(C(=O)Nc2ccccc2N2CCCC2)CC1=O (stereo not given) | 7.6* | 4 | 1 | 96 | 1
Cc1ccccc1NC(=O)CSc1nnc2ccc(-c3cccnc3)nn12 | 10* | -3 | 0 | 104 | 5
CCCCCCSc1nsc(NC(C)=O)n1 | 11* | 4 | -1 | 113 | 4
O=C(NCc1ccco1)Nc1ccc(Br)cc1 | 11* | -4 | 9 | 90 | 0
Cc1nn(CC(=O)OCC(=O)NCCc2ccc(F)cc2)c(C)c1[N+](=O)[O-] | 9.9* | / | 1 | 89 | -4
Cc1cc(S(=O)(=O)N2CCCCC2)c(C)s1 | 5 | 1 | 0 | 113 | /
COC(=O)CSc1nnc(CCc2ccccc2)n1C | 2 | -7 | 0 | 98 | /
Cc1ccc(S(=O)(=O)Nc2cnc3ccccc3c2)cc1 | 9.9* | -3 | -2 | 97 | -5
CC(c1ccco1)N(C(=O)C12CC3(C)CC(C)(CC(C)(C3)C1)C2)c1ccccn1 (stereo not given) | 13* | 4 | -1 | 108 | -3
CCS(=O)c1scc(-c2ccc(Cl)cc2)c1C#N (stereo not given) | 9.0* | 3 | -1 | 104 | 0
CC(C(=O)Nc1ccc2c(c1)OCCO2)c1ccc([N+](=O)[O-])cc1 (stereo not given) | 0 | 0 | -1 | 96 | /
Cn1c(SCC(=O)Nc2ccccc2)nc(O)cc1=O | 8.9* | -3 | 0 | 104 | -1
O=S(=O)(c1ccccc1)c1nc(NCc2cccnc2)sc1Cl | -3 | 5 | 1 | 106 | /
COc1ccc(NC(=O)COC(=O)c2ccc(S(=O)(=O)N(C)c3ccccc3OC)cc2)cc1OC | 8 | -1 | 1 | 74 | 0
CCOC(=O)C1=C(C)N[C@@]2(O)c3ccccc3C(=O)[C@@]12O | 1 | -1 | 4 | 100 | /
O=C(NCCN1C(=O)S/C(=C\c2ccc(Cl)cc2)C1=O)c1ccc(F)c(S(=O)(=O)N2CCOCC2)c1 | 9.5* | 2 | 1 | 98 | -2
CCOc1ccc(CCNC(=O)COC(=O)c2ccc(S(C)(=O)=O)cc2)cc1OCC | 15* | -4 | 0 | 86 | 0
COCCCNC(=O)CCc1nnc2ccc(N3CCC(C)CC3)nn12 | 3 | -5 | 0 | 93 | /
CCCC(=O)Nc1ccc(C(=O)Nc2cccc(OC)c2)cc1 | 9.7* | 4 | -2 | 102 | 3
O=C(/C=C/c1cccc([N+](=O)[O-])c1)OCC(=O)N1CCN(C(=O)c2ccco2)CC1 | 12* | / | 2 | 96 | 3
CCCc1nc2sc3c(c2c(=O)n1NC(=O)CCC(=O)O)CCCC3 | 8.6* | 1 | 0 | 106 | -4
O=C(CC(=O)c1ccccc1)CC(O)(C=Cc1ccccc1)c1ccccc1 (stereo not given) | -4 | / | -2 | / | /
